The other results are listed elsewhere or left out. The source made the active and inactive calls.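 How the source made its calls: active means a half-inhibiting concentration could be measured and was below 100 µM; inactive means the rest.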
test system: Thioredoxin reductase 1 (TXNRD1), rat; assay: qHTS Assay for Inhibitors of Mammalian Selenoprotein Thioredoxin Reductase 1 (TrxR1): DTNB Assay; settings: purified TrxR1, DTNB reduction, A412
Source text: The selenoprotein thioredoxin reductase (TrxR; EC 1.8.1.9) is a FAD containing homodimeric pyridine nucleotide-disulfide oxidoreductase with many cellular roles. Together with NADPH and its prime substrate thioredoxin (Trx), the enzyme forms the core of the Trx system. The mammalian Trx system exerts a wide spectrum of functions including redox regulation, antioxidant defense, regulation of transcription factors as well as support of cell growth and replication. Many of these functions involve the reduction of Trx, which may subsequently reduce a number of different substrates including ribonucleotide reductase, peroxiredoxins or NFkB. Mammalian TrxR itself also has a broad substrate specificity, reducing both protein and non-protein substrates, including low molecular weight compounds such as dehydroascorbate, lipoic acid, ubiquinone, and juglone. In addition, several drugs in clinical use for anticancer treatment are indeed known to target TrxR1. This orthogonal DTNB assay seeks to further characterize cherry picks. NIH Molecular Libraries Probe Production Network [MLPCN] NIH Chemical Genomics Center [NCGC] MLPCN Grant: MH090846 Assay Provider: Elias Arner, Karolinska Institute
15 nM TrxR1 is reduced by 250 microM NADPH in TE buffer [50 mM Tris-HCl (pH 7.5), 2 mM EDTA] in a 96-well microtiter plate. Compounds are then added and incubated for 30 min at 30 degrees C. During compound incubation, NADPH consumption is followed by the decrease in absorbance at 340 nm using a VersaMax microplate reader (Molecular Devices) to determine substrate potential of the compound. DTNB is subsequently added to a final concentration of 2.5 mM, and the formation of TNB- is followed at 412 nm at 30 degrees C to assess inhibitory activity of the compound.

Potency, active:
CC1CCN(C(=O)c2ccc(S(=O)(=O)Cc3cc(F)ccc3F)c([N+](=O)[O-])c2)CC1 317 nM, O=C(/C=C/c1ccco1)Nc1cccc(-c2nc3ccccc3[nH]2)c1 10300 nM, Cc1ccccc1-c1nc(CS(=O)(=O)CC(=O)N2CCc3ccccc3C2)c(C)o1 292 nM

From PubChem BioAssay AID652256 (National Center for Advancing Translational Sciences (NCATS), 2013)
